# From PubChem BioAssay (EPA / NIEHS)
# Where “and” joins values, the source holds several entries; their conditions need not be identical. Equal entries are not always repeated. Records with an inconclusive call do not appear. Where a structure was tested more than once in an assay, its records may differ in their call. Calls of active or inactive are those of the source. The calls were made as follows, unless noted: active = hit-call score of the fitted dose curve at least 0.9, where 1 is the maximum; inactive = score below 0.9.
# Key:
# [1] = molecular target: human Vitamin D Receptor (VDR), VDR (gene 7421) (UniProt P11473); experiment: ATG_VDR_TRANS: Attagene TRANS-FACTORIAL HepG2 Assay for human Vitamin D Receptor (VDR) (AID 2283022; active = hit-call score of the fitted dose curve at least 0.9, where 1 is the maximum)
# Chain of human Vitamin D Receptor (VDR), VDR (gene 7421) (P11473 whole entry, looked up, the tested form may be a part): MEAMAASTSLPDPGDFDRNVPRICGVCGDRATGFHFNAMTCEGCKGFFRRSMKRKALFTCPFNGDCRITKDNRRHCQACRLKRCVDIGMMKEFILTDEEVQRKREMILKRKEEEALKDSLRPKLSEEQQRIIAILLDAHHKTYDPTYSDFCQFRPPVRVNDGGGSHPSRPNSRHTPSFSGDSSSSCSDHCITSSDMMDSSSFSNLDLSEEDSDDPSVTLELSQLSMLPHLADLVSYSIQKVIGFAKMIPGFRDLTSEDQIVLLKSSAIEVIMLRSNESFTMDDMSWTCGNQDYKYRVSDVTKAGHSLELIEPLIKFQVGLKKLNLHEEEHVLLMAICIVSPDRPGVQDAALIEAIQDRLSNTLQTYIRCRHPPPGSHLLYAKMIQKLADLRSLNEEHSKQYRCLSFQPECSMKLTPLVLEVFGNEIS
# How it was run: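 HepG2 cells were transiently transfected with multiple GAL4-UAS reporter units, so signal reflects exogenous chimeric receptor-Gal4 activity. After 24 h compound exposure, reporter mRNA was measured by RT-PCR, fluorescent labelling and capillary electrophoresis, fitted for gain of signal versus DMSO.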
# [2] = read-out: Interleukin-8 (IL8), CXCL8 (gene 3576); experiment: BSK_3C_IL8: BioMAP Diversity Plus: 3C Assay for Interleukin-8 (IL8) Biomarker Activity (AID 2283020); settings: primary human endothelial cells (HUVEC); actives raise or lower the signal
# How it was run: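 HUVEC, 3C stimulation; 24 h compound exposure; IL-8 read by ELISA; gain or loss of signal fitted relative to DMSO control.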
# [3] = read-out: Monokine induced gamma interferon (MIG), CXCL9 (gene 4283); experiment: BSK_3C_MIG: BioMAP Diversity Plus: 3C Assay for Monokine induced gamma interferon (MIG) Biomarker Activity (AID 2283021); settings: primary human endothelial cells (HUVEC); actives raise or lower the signal
# How it was run: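 HUVEC, 3C system; 24 h chemical exposure; MIG by ELISA; bidirectional fit vs DMSO baseline.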
# [4] = BSK_3C_SRB: Viability Assessment in the BioMAP Diversity Plus: 3C Assay (AID 2283023); settings: primary human endothelial cells (HUVEC);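 also: fitted both ways against DMSO so a hit may be signal rise or drop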
# How it was run: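 Primary human umbilical vein endothelial cells in the 3C system were read 24 h after compound dosing. Total protein was stained with 0.1% sulforhodamine B after 10% TCA fixation and read at 560 nm, with bidirectional fitting against DMSO as baseline.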
# [5] = read-out: Matrix Metallopeptidase 1 (MMP1), MMP1 (gene 4312); experiment: BSK_BE3C_MMP1: BioMAP Diversity Plus: BE3C Assay for Matrix Metallopeptidase 1 (MMP1) Biomarker Activity (AID 2283024); settings: primary human bronchial epithelial cells; actives raise or lower the signal
# How it was run: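 ELISA read-out of MMP1 in human lung bronchial epithelial primary cultures, 24 h post-dose; bidirectional curve fit vs DMSO baseline, gain or loss of signal scored.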
# [6] = read-out: Pselectin, SELP (gene 6403); experiment: BSK_4H_Pselectin: BioMAP Diversity Plus: 4H Assay for Pselectin Biomarker Activity (AID 2283026); settings: primary human endothelial cells (HUVEC); actives raise or lower the signal
# How it was run: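 HUVEC, 24 h chemical exposure; P-selectin read by ELISA. Bidirectional curve fit vs DMSO baseline; gain or loss of signal scored.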
# [7] = BSK_4H_SRB: Viability Assessment in the BioMAP Diversity Plus: 4H Assay (AID 2283027); settings: primary human endothelial cells (HUVEC);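 also: cells exposed to compound for 24 h before staining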
# How it was run: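 Cytotoxicity read-out in primary human endothelial cells: after 24 h compound exposure, cells were TCA-fixed (10%), stained with 0.1% SRB and absorbance taken at 560 nm. Values fitted in both directions relative to DMSO.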
# [8] = BSK_BE3C_SRB: Viability Assessment in the BioMAP Diversity Plus: BE3C Assay (AID 2283028); settings: primary human bronchial epithelial cells
# How it was run: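 Human primary bronchial epithelial cells were exposed to test chemicals for 24 h. Total protein in parallel cultures was then measured by staining with 0.1% sulforhodamine B after 10% TCA fixation, with absorbance read at 560 nm. Activity was fitted bidirectionally against DMSO.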
# [9] = read-out: Thrombomodulin, THBD (gene 7056); experiment: BSK_3C_Thrombomodulin: BioMAP Diversity Plus: 3C Assay for Thrombomodulin Biomarker Activity (AID 2283029); settings: primary human endothelial cells (HUVEC); actives raise or lower the signal
# How it was run: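 HUVEC, 3C conditions; compound 24 h; thrombomodulin by ELISA; bidirectional curve fit vs DMSO baseline; parallel SRB total-protein staining for cytotoxicity.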
# [10] = BSK_3C_Vis: BioMAP Diversity Plus: 3C Assay for Morphology Visualization (AID 2283025); settings: primary human endothelial cells (HUVEC);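 also: fitted both ways so gain or loss versus DMSO counts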
# How it was run: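 HUVEC, 3C system; light microscopy of morphology at 24 h post-dose. Bidirectional fit vs DMSO baseline. Secondary readout, background-control function.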
compound,measurement,setting,value
COC(=O)CC(C)CCC=C(C)C (stereo unspecified),outcome,[1],inactive
CCCCCCCCCCCC(=O)N(C)CC(=O)O,outcome,[2],inactive
same,outcome,[3],inactive
same,outcome,[4],inactive
same,AC50,[5],8.01 µM (active) and 15.5 µM (active)
same,AC50,[6],1890 nM (active)
same,outcome,[6],inactive
same,outcome,[7],inactive
same,outcome,[8],inactive
same,outcome,[9],inactive
C1CNCCN1,outcome,[2],inactive
same,outcome,[3],inactive
same,outcome,[4],inactive
same,outcome,[5],inactive
same,outcome,[10],inactive
same,outcome,[6],inactive
same,outcome,[8],inactive
same,outcome,[9],inactive
CCCCCCCCCCCCCC(=O)OC(C)C,outcome,[1],inactive
CCCCCC1=CCCC1=O,outcome,[2],inactive
same,outcome,[3],inactive
same,outcome,[4],inactive
same,AC50,[5],16 nM (active)
same,outcome,[10],inactive
same,outcome,[6],inactive
same,outcome,[8],inactive
same,outcome,[9],inactive
Cc1cc(=O)[nH]c(=O)[nH]1,outcome,[1],inactive
O=C1CCCCCCCCCCCN1,outcome,[2],inactive
same,outcome,[3],inactive
same,outcome,[4],inactive
same,outcome,[5],inactive
same,outcome,[10],inactive
same,outcome,[6],inactive
same,outcome,[8],inactive
same,outcome,[9],inactive
